# Data as given in PubChem BioAssay (EPA / NIEHS).
# Results filed as inconclusive are left out. Activity calls are given as the source filed them. How the source made its calls: active means hit-call score of the fitted dose curve at least 0.9, where 1 is the maximum; inconclusive means response in the unintended direction; inactive means score below 0.9.
# Legend:
# [1] = biological target: human Tropomyosin Receptor Kinase A (TRKA), NTRK1 (gene 4914) (UniProt P04629); assay: NVS_ENZ_hTrkA: NovaScreen (NVS) Enzymatic Assay for human Tropomyosin Receptor Kinase A (TRKA) (AID 2283224)
# human Tropomyosin Receptor Kinase A (TRKA), NTRK1 (gene 4914), sequence (P04629 whole entry, looked up): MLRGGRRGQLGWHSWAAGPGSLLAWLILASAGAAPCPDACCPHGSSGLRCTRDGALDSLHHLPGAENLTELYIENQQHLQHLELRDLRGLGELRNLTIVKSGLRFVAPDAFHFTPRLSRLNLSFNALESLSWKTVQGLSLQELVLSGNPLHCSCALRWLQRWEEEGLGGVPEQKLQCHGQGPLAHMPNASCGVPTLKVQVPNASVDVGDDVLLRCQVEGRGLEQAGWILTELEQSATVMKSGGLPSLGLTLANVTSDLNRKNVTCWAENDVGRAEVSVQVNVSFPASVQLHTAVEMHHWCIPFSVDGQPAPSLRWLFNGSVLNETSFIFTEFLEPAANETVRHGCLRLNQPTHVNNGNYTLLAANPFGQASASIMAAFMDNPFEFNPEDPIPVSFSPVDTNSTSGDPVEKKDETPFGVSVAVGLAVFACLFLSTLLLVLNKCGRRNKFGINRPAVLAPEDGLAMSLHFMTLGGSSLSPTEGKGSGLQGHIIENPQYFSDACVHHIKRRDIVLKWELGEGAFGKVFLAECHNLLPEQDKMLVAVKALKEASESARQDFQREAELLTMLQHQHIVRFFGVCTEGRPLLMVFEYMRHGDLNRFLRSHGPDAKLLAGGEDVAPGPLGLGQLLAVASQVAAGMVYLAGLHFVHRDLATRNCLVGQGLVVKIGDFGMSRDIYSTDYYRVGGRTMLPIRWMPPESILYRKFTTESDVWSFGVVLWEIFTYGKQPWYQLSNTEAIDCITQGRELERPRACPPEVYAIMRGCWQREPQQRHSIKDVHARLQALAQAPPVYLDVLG
# Procedure: NVS_ENZ_hTrkA is a biochemical, single-readout assay that uses extracted gene-proteins in a cell-free assay. Measurements were taken 1 hour after chemical dosing in a 384-well plate.NVS_ENZ_hTrkA is one of one assay component(s) measured or calculated from the NVS_ENZ_hTrkA assay. It is designed to make measurements of enzyme activity, a form of enzyme reporter, as detected with fluorescence intensity signals by Fluorescence and electrophoretic mobility shift technology.Data from the assay component NVS_ENZ_hTrkA was analyzed into 1 assay endpoint. This assay endpoint, NVS_ENZ_hTrkA, was analyzed in the positive analysis fitting direction relative to DMSO as the negative control and baseline of activity. Using a type of enzyme reporter, loss-of-signal activity can be used to understand changes in the enzymatic activity as they relate to the gene NTRK1. Furthermore, this assay endpoint can be referred to as a primary readout, because this assay has produced multiple assay endpoints where this one serves a enzymatic activity function. To generalize the intended target to other relatable targets, this assay endpoint is annotated to the kinase intended target family, where the subfamily is receptor tyrosine kinase. […]
# [2] = biological target: human Vascular Endothelial Growth Factor Receptor 3 (VEGFR3), FLT4 (gene 2324) (UniProt P35916); assay: NVS_ENZ_hVEGFR3: NovaScreen (NVS) Enzymatic Assay for human Vascular Endothelial Growth Factor Receptor 3 (VEGFR3) (AID 2283229)
# human Vascular Endothelial Growth Factor Receptor 3 (VEGFR3), FLT4 (gene 2324), sequence (P35916 whole entry, looked up): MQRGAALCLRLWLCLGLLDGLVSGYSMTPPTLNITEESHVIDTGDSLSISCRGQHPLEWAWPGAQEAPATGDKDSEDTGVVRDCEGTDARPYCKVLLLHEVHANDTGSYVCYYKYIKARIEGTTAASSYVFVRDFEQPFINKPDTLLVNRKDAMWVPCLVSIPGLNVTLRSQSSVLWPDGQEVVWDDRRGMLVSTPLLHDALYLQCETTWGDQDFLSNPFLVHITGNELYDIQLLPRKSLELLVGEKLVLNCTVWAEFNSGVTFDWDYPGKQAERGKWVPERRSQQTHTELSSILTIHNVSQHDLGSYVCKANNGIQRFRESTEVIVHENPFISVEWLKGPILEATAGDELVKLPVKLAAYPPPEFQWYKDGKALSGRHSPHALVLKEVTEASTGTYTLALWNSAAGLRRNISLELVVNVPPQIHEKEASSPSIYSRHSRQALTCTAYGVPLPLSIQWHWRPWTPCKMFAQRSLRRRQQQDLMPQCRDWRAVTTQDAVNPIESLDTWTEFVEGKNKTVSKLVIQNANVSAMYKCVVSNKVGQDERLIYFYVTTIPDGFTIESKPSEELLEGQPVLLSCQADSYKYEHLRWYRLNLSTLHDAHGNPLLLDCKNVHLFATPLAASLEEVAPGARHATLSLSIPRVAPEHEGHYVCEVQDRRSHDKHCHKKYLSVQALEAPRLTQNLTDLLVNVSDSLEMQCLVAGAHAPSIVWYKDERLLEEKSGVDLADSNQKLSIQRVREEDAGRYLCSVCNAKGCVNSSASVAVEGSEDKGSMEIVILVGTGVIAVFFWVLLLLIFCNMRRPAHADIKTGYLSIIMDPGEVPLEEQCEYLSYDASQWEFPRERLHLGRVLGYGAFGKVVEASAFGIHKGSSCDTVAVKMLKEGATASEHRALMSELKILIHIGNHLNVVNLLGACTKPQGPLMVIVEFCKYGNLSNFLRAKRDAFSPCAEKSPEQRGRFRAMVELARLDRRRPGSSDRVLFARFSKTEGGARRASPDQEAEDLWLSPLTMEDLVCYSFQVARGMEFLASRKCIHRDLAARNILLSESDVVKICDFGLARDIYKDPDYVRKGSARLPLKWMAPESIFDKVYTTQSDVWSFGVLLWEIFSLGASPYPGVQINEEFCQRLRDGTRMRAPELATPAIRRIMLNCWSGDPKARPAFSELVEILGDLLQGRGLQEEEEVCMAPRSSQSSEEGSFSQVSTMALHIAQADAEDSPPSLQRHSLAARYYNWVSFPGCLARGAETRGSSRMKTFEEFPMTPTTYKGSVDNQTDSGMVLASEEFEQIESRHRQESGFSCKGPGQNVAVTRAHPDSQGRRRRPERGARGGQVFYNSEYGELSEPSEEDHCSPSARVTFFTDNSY
# Procedure, shortened: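 Cell-free recombinant VEGFR3 kinase reaction with fluorescent substrate, read 1 h after dosing by electrophoretic mobility shift separation of substrate and product. Single-concentration duplicate screen at 25 uM, then concentration-response up to 50 uM; loss of activity versus DMSO.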
smiles,measurement,setting,value
CCN(CC)CCOc1ccc(C(=C(Cl)c2ccccc2)c2ccccc2)cc1,outcome,[1],inactive
O=C(O)CC(O)(CC(=O)O)C(=O)O,outcome,[1],inactive
CCCCCCCCCCCCCCCCO,AC50,[2],46.6 µM (active)
O=C(O)c1[nH]n(-c2ccc(S(=O)(=O)O)cc2)c(=O)c1N=Nc1ccc(S(=O)(=O)O)cc1,outcome,[2],inactive
